Structures are written as SMILES. Out of some 310,000 compounds screened, about 18,000 (5.8%) were called active. Inconclusive results (about 22%) are left out. This is one part of a sample in which actives are shown more often than they occur. Calls come from the whole dose curve; as a rule, active = well fitted inhibition curve with a large enough effect; inconclusive = small, poorly fitted or top-dose-only effect, or another doubt; inactive = no such curve, though single readings can be large or run the other way.
% is set by controls: 0 for no effect and ±100 for the full control effect; potency is the fitted concentration of half-maximal effect.

This experiment in a line: Primary qHTS for delayed death inhibitors of the malarial parasite plastid, 48 hour incubation. The conditions noted are these: P. falciparum luciferase growth in erythrocytes; series mostly up to 28.7 µM; activity change, negative = inhibition: at the top concentration. The gist of the method: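 First compound was added to culture medium, then infected red cells at 0.1% parasitemia and 2% hematocrit (final). After incubation at 37 C under 5% CO2, luciferase detection reagent was dispensed and light output recorded.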
In general terms: qHTS replaces the single test concentration by a dilution series.
Turning to `COc1cc(C(=O)N2CCN(C/C=C/c3ccccc3)CC2)cc(OC)c1C`, the Potency is 10.4 µM (active).

With `Cc1ccc(S(=O)(=O)N(CC(=O)NCc2ccco2)c2ccccc2C)cc1`, the “activity change, negative = inhibition” value was -27.1% (inactive).

In the case of `COc1cc(CN2CCCN(C)CC2)c([N+](=O)[O-])cc1OC`, the “activity change, negative = inhibition” value is 45% (inactive).

Regarding `COc1ccc2nc(/N=C(\N)NC(=O)Nc3ccccc3)nc(C)c2c1`, the Potency was 1.85 µM (active).

As for `CCOc1ccc(NC(=O)c2cc(C)nc3ccccc23)cc1`, the “activity change, negative = inhibition” value was 1.76% (inactive).

On to `CCC(=O)Nc1ccc2c(c1)nc(CCN1CCN(c3ccccn3)CC1)n2C`, for which the “activity change, negative = inhibition” value is 6.45% (inactive).

Turning to `Oc1cccc(/C=N/Nc2ccc(Cl)nn2)c1O`, the Potency is 0.415 µM (active).

Consider `Cc1ccc(S(=O)(=O)N2CCN(C)CC2)cc1C(=O)NC1CCCCC1`, for which the “activity change, negative = inhibition” value was 13.8% (inactive).

For the compound `Cc1sc2ncn(CC(=O)NCCCC(=O)N3CCN(c4ccccc4F)CC3)c(=O)c2c1C`, the “activity change, negative = inhibition” value was 17.2% (inactive).

Take `Clc1ccc(C(Cn2ccnc2)OCc2ccsc2Cl)c(Cl)c1` (stereo not drawn): the Potency is 4.26 µM (active).

As to `Cc1ccc(S(=O)(=O)CCC(=O)Nc2nnc(CC(C)C)s2)cc1`, the “activity change, negative = inhibition” value was -11.3% (inactive).

For `O=C(NCCOc1cccnc1)c1ccc(OC2CCN(Cc3ccccn3)CC2)cc1`, the “activity change, negative = inhibition” value was -22.5% (inactive).

Consider `CCc1nc2cccnc2n1-c1ccc(C(=O)O)cc1`, for which the “activity change, negative = inhibition” value was 19.8% (inactive).

On to `COc1ccc(-c2cc(=O)oc3cc(OCC(=O)N[C@@H](Cc4c[nH]c5ccccc45)C(=O)O)ccc23)cc1`, for which the “activity change, negative = inhibition” value is 2.65% (inactive).

For the compound `COC(=O)c1ccc(-c2c(-c3ccccc3)ncc3cc(OC)c(OC)cc23)cc1`, the “activity change, negative = inhibition” value is -4.69% (inactive).

On to `Cn1c(CNC(=O)c2ccco2)nnc1SCC(=O)N1CCN(c2ccccc2)CC1`, for which the “activity change, negative = inhibition” value was 12.7% (inactive).

In the case of `CCOC(=O)c1ccc2[nH]c3c(c2c1)CCCC3NC=O` (stereo not drawn), the “activity change, negative = inhibition” value was 3.34% (inactive).

As to `Cc1cccc(N(C(=O)Cn2nnc(-c3ccc(C)o3)n2)C(C(=O)NC2CCCC2)c2ccncc2)c1` (stereo not drawn), the “activity change, negative = inhibition” value is 0% (inactive).

Consider `O=C(CN1CCc2cc3c(cc2C1)OCCCO3)Nc1ccccc1`, for which the “activity change, negative = inhibition” value is 3.97% (inactive).

As for `CC(=O)Nc1ccc(CN2CCC(Oc3ccc(C(=O)N4CCCC4)cc3)CC2)cc1`, the “activity change, negative = inhibition” value is 50.1% (inactive).

As to `O=C(Nc1ccc2cn[nH]c2c1)c1ccc(S(=O)(=O)N2CCOCC2)cc1`, the “activity change, negative = inhibition” value was -8.06% (inactive).

As to `N[C@@H](Cc1ccccc1)C(=O)N1CCOCC1`, the “activity change, negative = inhibition” value is 23.4% (inactive).

With `O=c1c2ccccc2oc2nc(C3CCCCC3)n(Cc3ccco3)c(=O)c12`, the Potency was 13.1 µM (active).

Consider `COc1cccc(NC(=O)[C@H](Cc2c[nH]c3ccccc23)NC(=O)[C@@H]2Cc3ccccc3CN2)c1`, for which the Potency was 9.28 µM (active).

With `COc1ccc(CNc2ncnc3ccccc23)cc1`, the “activity change, negative = inhibition” value is -8.38% (inactive).

As for `O=C(COC(=O)c1ccccc1Cl)NC1CCCCCCC1`, the “activity change, negative = inhibition” value was 16.5% (inactive).

Turning to `CCOC(=O)C1=C(C)NC(=O)N(C(C)=O)C1c1ccc(Cl)cc1` (stereo not drawn), the Potency was 5.22 µM (active).

For the compound `Nc1cc(=O)nc(SCc2ccccc2)n1Cc1ccco1`, the “activity change, negative = inhibition” value is -0.468% (inactive).

In the case of `Cc1ccccc1-n1cc(CNC(=O)C2CCC(=O)N(C3CC3)C2)cn1` (stereo not drawn), the “activity change, negative = inhibition” value is -10% (inactive).

Turning to `Cc1nc(NC(=O)c2ccc3c(c2)OCCO3)ccc1Br`, the “activity change, negative = inhibition” value was 324% (inactive).

For the compound `COc1cc(NC(=O)NCC2CCN(Cc3ccc(C)cc3)CC2)cc(OC)c1OC`, the “activity change, negative = inhibition” value was -4.11% (inactive).

`Cc1onc(-c2ccccc2)c1C(=O)N1CCN(S(=O)(=O)c2ccccc2C(F)(F)F)CC1`: the “activity change, negative = inhibition” value was -3.79% (inactive).

For the compound `CC(NC(=O)CSc1nc2c(cc1C#N)CN(C)CC2)c1ccccc1` (stereo not drawn), the Potency was 10.4 µM (active).

Turning to `CCCCn1c(N)c(N(CCC(C)C)C(=O)CC2OC(=O)c3ccccc32)c(=O)[nH]c1=O` (stereo not drawn), the Potency was 8.28 µM (active).

For `O=C(O)CCCC(=O)N1N=C(c2ccco2)CC1c1ccco1` (stereo not drawn), the “activity change, negative = inhibition” value is -18% (inactive).

For the compound `CCC(=O)OCCNc1nc(-c2ccccc2)nc2ccccc12`, the “activity change, negative = inhibition” value is 20.8% (inactive).

As to `NC(=O)c1cc(S(=O)(=O)NCCCc2ccco2)cs1`, the “activity change, negative = inhibition” value was -26.8% (inactive).

For the compound `COc1ccc(Cc2nc(-c3ccccn3)no2)cc1OC`, the “activity change, negative = inhibition” value is 54.6% (inactive).

For the compound `CCOCCCn1c(SCC(=O)Nc2cc(OC)ccc2OC)nc2ccccc2c1=O`, the Potency was 5.86 µM (active).

Regarding `CCn1c(=S)sc2c(=O)n(CC(=O)Nc3cccc(Br)c3)c(C)nc21`, the “activity change, negative = inhibition” value is -6.08% (inactive).

With `COc1cc(C(=O)N/C(=C\c2cn(C)c3ccccc23)C(=O)N2CCOCC2)cc(OC)c1OC`, the “activity change, negative = inhibition” value was -20.3% (inactive).

With `CS(=O)(=O)N(CC(=O)N1CCOCC1)c1cccc(Cl)c1Cl`, the “activity change, negative = inhibition” value was 0.916% (inactive).

For the compound `COc1cccc(N(CC(=O)NC2CCCC2)C(=O)Cn2nnc(-c3ccc(C)cc3)n2)c1`, the “activity change, negative = inhibition” value was -15.8% (inactive).

With `COCCNC(=O)C(c1ccc(C)o1)N(Cc1ccccc1)C(=O)Cn1nnc2ccccc21` (stereo not drawn), the “activity change, negative = inhibition” value was -22.6% (inactive).

`Oc1cc2c(cc1CN1CCN(c3ccccc3)CC1)OCO2`: the “activity change, negative = inhibition” value was -9.2% (inactive).

Turning to `COCCN1C(=O)C(=O)/C(=C(/O)c2ccc(S(=O)(=O)N3CCOCC3)cc2)C1c1ccc(O)c(OC)c1` (stereo not drawn), the “activity change, negative = inhibition” value was 29.1% (inactive).

For `CCOC(=O)c1ccccc1C(=O)N1CCOCCOCCOCC1`, the “activity change, negative = inhibition” value was 17% (inactive).

For `C[C@H](NC(=O)C1CC(=O)N(c2ccc3c(c2)OCCO3)C1)C(=O)N1CCC(C(=O)O)CC1` (stereo partly drawn), the “activity change, negative = inhibition” value was -18.3% (inactive).

Regarding `COc1ccc(CN2CC(C(=O)NCCc3ccc(Cl)cc3)CC2=O)cc1` (stereo not drawn), the “activity change, negative = inhibition” value is 12.1% (inactive).

Turning to `Cn1c2cc(B(O)O)sc2c2cnn(Cc3ccccc3F)c(=O)c21`, the Potency is 10.4 µM (active).

Take `CCOC(=O)c1c(C)[nH]c(C)c1S(=O)(=O)N(C)CC(=O)Nc1ccccc1C`: the “activity change, negative = inhibition” value was -4.45% (inactive).

As to `CC(=O)N(Cc1cc(=O)[nH]c2ccccc12)c1ccc(C)cc1C`, the “activity change, negative = inhibition” value was -19.8% (inactive).

Regarding `Cc1ccc(NC(=O)CSc2nnc(CNC(=O)c3ccccc3F)o2)cc1Cl`, the “activity change, negative = inhibition” value was 32% (inactive).

Consider `Cc1noc(C)c1C(=O)NCCc1ccc(S(N)(=O)=O)cc1`, for which the “activity change, negative = inhibition” value is -3.59% (inactive).

As to `CN(CCO)Cc1csc2ccc(Br)cc12`, the “activity change, negative = inhibition” value is 25.9% (inactive).

Consider `CC(=O)N1CCCc2cc(S(=O)(=O)N3CCCC(C(=O)N4CCN(c5cccc(Cl)c5)CC4)C3)ccc21` (stereo not drawn), for which the Potency is 4.15 µM (active).

Regarding `O=C(OCCN1C(=O)c2ccccc2C1=O)Oc1ccccc1`, the “activity change, negative = inhibition” value is 9.7% (inactive).

For `Cc1ccc(S(=O)(=O)N2CCCCC2)cc1C(=O)N1CCN(CCO)CC1`, the “activity change, negative = inhibition” value is 0.383% (inactive).

For the compound `O=c1[nH]c(N2CCOCC2)nc2ccccc12`, the “activity change, negative = inhibition” value was 1.63% (inactive).

With `Cc1csc(NC(=O)C2CCN(S(=O)(=O)c3ccccc3)CC2)n1`, the “activity change, negative = inhibition” value is -7.04% (inactive).

For the compound `N#Cc1c(Cl)nc(-c2cccnc2)nc1-c1ccccc1`, the “activity change, negative = inhibition” value was 0.537% (inactive).

For the compound `O=C(O)Cc1ccc(NC(=O)Nc2cccc3ccccc23)cc1`, the “activity change, negative = inhibition” value was 11% (inactive).

As for `O=C(Nc1ccccc1N1CCN(C(=O)c2ccccc2)CC1)c1ccco1`, the “activity change, negative = inhibition” value is -14% (inactive).

For the compound `Cc1ccc(NC(=O)Cc2nc(COC(=O)C(C)NS(=O)(=O)c3ccc(C)cc3)cs2)cc1` (stereo not drawn), the “activity change, negative = inhibition” value is -17.5% (inactive).

For the compound `Cc1nc([N+](=O)[O-])cn1CC(=O)Nc1ccc(Cl)cc1`, the “activity change, negative = inhibition” value is 25.8% (inactive).

`Cc1ccc(-c2nn(-c3ccccc3)cc2CN(Cc2ccccc2)C(=O)CCC(=O)O)o1`: the “activity change, negative = inhibition” value was -24.1% (inactive).

Turning to `CC(C)c1c(C(=O)N/N=C/c2ccccc2C(=O)O)nnn1-c1nonc1N`, the “activity change, negative = inhibition” value is 31.1% (inactive).

In the case of `COc1ccccc1C(c1nnnn1CC1CCCO1)N1CCN(c2ccccc2)CC1` (stereo not drawn), the Potency was 11.7 µM (active).

For the origin of these results see PubChem BioAssay AID504832 (National Center for Advancing Translational Sciences (NCATS), 2011).
